Among all 310,000 compounds or so, about 14,000 (4.5%) showed an effect of 50% or more. The effect is printed as a negative number. Many of the other results were omitted from the sample, so strong results are more common in it than they were.
These compounds were tested against human ether-à-go-go-related gene (hERG) potassium channel (human, UniProt Q12809) (assay: primary screen, population patch clamp on CHO cells stably expressing hERG; higher = less effect of the substance).
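Further: peak tail current of the secondary pulse compared with the same well before compound.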

human ether-à-go-go-related gene (hERG) potassium channel, sequence (Q12809 whole entry, looked up): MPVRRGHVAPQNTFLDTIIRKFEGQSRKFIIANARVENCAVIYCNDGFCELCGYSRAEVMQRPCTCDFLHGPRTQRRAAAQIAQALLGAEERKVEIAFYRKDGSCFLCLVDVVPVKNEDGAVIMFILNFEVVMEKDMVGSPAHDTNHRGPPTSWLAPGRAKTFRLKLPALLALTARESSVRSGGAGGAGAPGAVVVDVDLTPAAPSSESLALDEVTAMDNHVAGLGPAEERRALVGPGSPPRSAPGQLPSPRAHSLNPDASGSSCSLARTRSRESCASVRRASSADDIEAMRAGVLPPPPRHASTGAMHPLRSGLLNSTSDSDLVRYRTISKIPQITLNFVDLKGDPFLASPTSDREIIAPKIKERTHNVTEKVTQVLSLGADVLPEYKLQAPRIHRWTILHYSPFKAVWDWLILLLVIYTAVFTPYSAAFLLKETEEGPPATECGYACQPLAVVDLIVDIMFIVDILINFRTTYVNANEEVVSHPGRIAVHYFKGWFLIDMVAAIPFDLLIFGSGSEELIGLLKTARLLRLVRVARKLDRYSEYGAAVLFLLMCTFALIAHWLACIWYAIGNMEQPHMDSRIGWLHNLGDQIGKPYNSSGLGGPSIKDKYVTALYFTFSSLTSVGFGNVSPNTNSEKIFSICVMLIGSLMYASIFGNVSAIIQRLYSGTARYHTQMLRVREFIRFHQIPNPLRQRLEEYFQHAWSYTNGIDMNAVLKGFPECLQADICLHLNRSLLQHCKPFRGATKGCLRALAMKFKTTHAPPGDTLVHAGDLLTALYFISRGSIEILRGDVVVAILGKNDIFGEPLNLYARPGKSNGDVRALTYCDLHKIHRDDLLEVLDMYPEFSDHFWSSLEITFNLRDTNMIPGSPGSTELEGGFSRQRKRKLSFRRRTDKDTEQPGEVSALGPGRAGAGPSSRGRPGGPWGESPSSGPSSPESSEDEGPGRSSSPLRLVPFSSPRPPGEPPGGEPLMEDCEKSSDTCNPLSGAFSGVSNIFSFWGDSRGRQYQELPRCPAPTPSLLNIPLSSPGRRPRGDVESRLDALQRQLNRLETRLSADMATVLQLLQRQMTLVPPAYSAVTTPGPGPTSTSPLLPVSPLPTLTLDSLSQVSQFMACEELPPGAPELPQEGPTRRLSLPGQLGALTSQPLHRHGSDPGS

SMILES	hERG current change (%, negative = inhibition) at 10uM [%]
CCOc1ccc(/C=C/C(=O)N(C)CC(=O)Nc2cccc(F)c2)cc1OCC	10.6
CN(CCCN1CCOCC1)C(=O)c1cc(COc2c(F)cccc2F)on1	2.44
O=C(NCCCn1ccnc1)c1noc2c1CCc1ccccc1-2	-45.9
NC(=O)CCCn1c(C(=O)c2cc(Cl)c(N)c(Cl)c2)c2ccc(C(F)(F)F)cc2[n+]1[O-]	-41.1
O=C(C(=O)N1CCN(C(=O)c2ccco2)CC1)c1c[nH]c2ccccc12	-2.67
O=C(NCCCn1ccnc1)C(Cc1ccccc1)N1C(=O)c2ccccc2C1=O (centres unmarked)	-34.5
COc1cccc2c(=O)c3c([nH]c12)OC(C)(C)C3	13
Cc1oc(S(=O)(=O)N2CCCCC2)cc1NC(=O)Nc1ccc(F)cc1	3.43
CN(C)CCOc1ccc2c(c1)Sc1ccccc1CC2=O.Cl	-64.8
COc1ccc(C2C(C#N)=C(C)NC3=C2S(=O)(=O)c2ccccc23)cc1 (centres unmarked)	-38.6
O=C(/C=C/c1ccc2ccccc2n1)N1CCN(c2ccccc2)CC1	-52.1
O=C1Cc2ccccc2Sc2ccc(Cl)cc21	16
NC(=O)c1ccsc1NC(=O)CS(=O)(=O)c1ccc(F)cc1	-68.2
COc1ccc(OCCCN2CCCCCC2)cc1.O=C(O)C(=O)O	-19.3
CCCCCC(=O)NNC(=O)Cc1ccc([N+](=O)[O-])cc1	-1.38
COCC(C)n1c(SCC(=O)Nc2oc(C)c3c(C)n[nH]c(=O)c23)nc2ccccc2c1=O (centres unmarked)	6.9
CCN(C(=O)CN1C(=O)NC(c2ccccc2)(c2ccc(C)c(C)c2)C1=O)C1CCS(=O)(=O)C1 (centres unmarked)	-53.4
CCOC(=O)c1nn(-c2ccc(C)cc2)cc1C(=O)c1ccccc1	-9.04
CCCCCc1cc(=O)oc2c(C(CCN3CCN(c4ccccc4)CC3)c3ccc4c(c3)OCO4)c(OC)cc(OC)c12 (centres unmarked)	18.7
O=C(COc1ccc(-c2nnc(N3CCCCC3)c3ccccc23)cc1)N1CCCCC1	-32.3
CC(C)(C)NCC(O)COc1c(F)cc(Br)cc1F.Cl (centres unmarked)	-7.38
CCC(C)(C)NC(=O)C(c1ccc(OC)cc1)N(C(=O)CCC(=O)Nc1cc(C)on1)c1ccc2c(c1)OCCO2 (centres unmarked)	11.1

SMILES	hERG current change (%, negative = inhibition) at 10uM [%]
Cn1c(NC(=O)c2ccco2)c(-c2ccccc2)c(=O)c2ccccc21	13.6
Cc1ccc(NC(=O)CSc2nc3ccccc3c(=O)n2CC2CCCO2)cc1 (centres unmarked)	0.693
S=C1NC[C@H](Cc2cccc3ccccc23)N1CC1CCCCC1	10.3
N#CC(Cc1ccccc1OC(F)F)c1nc2ccccc2[nH]1 (centres unmarked)	-16.2
COc1cc(OC)c(NC(=O)CCNC(=O)Cn2cnc3ccccc3c2=O)cc1Cl	-0.133
CCCc1cc(=O)n2nc(N3CCC(C(=O)NCc4ccco4)CC3)sc2n1	-44.4
Cc1cccc(C)c1NC(=O)C1CCCN1S(=O)(=O)c1ccc(-c2ccc(=O)[nH]n2)s1 (centres unmarked)	-68.2
O=C(COC(=O)CNC(=O)c1sc2ccccc2c1Cl)Nc1c(Cl)cc(Cl)cc1Cl	15.6
CC1CCN(C(=O)/C(=C\c2ccccc2F)NC(=O)c2ccccc2)CC1	-52.7
Cc1ccc(C(=O)N/C(=C\c2ccc(-c3ccc([N+](=O)[O-])cc3)o2)C(=O)NC2CCS(=O)(=O)C2)cc1 (centres unmarked)	-28.2
COC(=O)c1coc(-c2ccc(C)cc2)c1C(=O)OC	1.6
Cc1c(C(=O)Nc2ccc(-c3nnc4n3CCCCC4)cc2)oc2c1ccc1ccccc12	-13.8
CC(C)CN1CCC(=O)N(CCSc2ccc(Br)cc2)CC1	-61.3
COc1ccc(C(=O)N/N=C/c2ccc(OC)c(CN3CCc4cc(OC)c(OC)cc4C3C)c2)cc1 (centres unmarked)	-76
COC(=O)c1ccccc1NC(=O)c1cc2nc(C3CC3)cc(C(F)(F)F)n2n1	9.42
COc1ccc(S(=O)(=O)NCc2cccs2)cc1	2.67
COc1ccc(OCCSc2nc3nc(C)cc(C)n3n2)cc1	-13.1
CCOC(=O)Nc1nnc(Cc2ccc(Cl)c(Cl)c2)s1	5.09
N#CCCN1CCN(S(=O)(=O)c2ccc(C#N)cc2)CC1	-10.6
Cc1ccc(NC(=O)C(CC(C)C)NC(=O)C2CCC(C)CC2)nc1 (centres unmarked)	-6.68
CCN1CCN(c2ccc(NC(=O)COc3ccccc3Cl)cc2)CC1	-40.7
COc1ccc(/C=N/N2CCOCC2)cc1Cn1nc(C)c([N+](=O)[O-])c1C	-10.8

SMILES	hERG current change (%, negative = inhibition) at 10uM [%]
CCOc1ccc(-c2cnc3ccccc3n2)cc1	14.3
O=C(NC1CCCCCC1)c1ccc2c(=O)n3c(nc2c1)CCCCC3	-51
CN(CC(=O)Nc1cccc(F)c1)C(=O)C1CC(=O)N(Cc2ccco2)C1 (centres unmarked)	-8
COc1ccc(C(=O)C2CCCN(C(=O)Cn3cncn3)C2)cc1OC (centres unmarked)	21.6
O=C(CCCN1C(=O)c2cccnc2Oc2ccc(Cl)cc21)N1CCCCC1	-9.27
CC(C)C(NC(=O)c1ccccc1F)C(=O)OCC(=O)c1ccc(F)cc1 (centres unmarked)	-9.49
O=C(CN1CCOCC1)OCCCc1ccccc1	9.77
O=S(=O)(/C=C/c1ccccc1)N1CCN(Cc2ccccc2)CC1	-25.3
Nc1ccccc1C(=O)NCCCN1CCN(c2cccc(Cl)c2)CC1	-71.4
COc1ccc(CN2CCC(n3nccc3NC(=O)C3CC3)CC2)c(Cl)c1OC	-39.2
CCn1c(=O)cc(OCC(=O)N2CCN(c3cccc(C(F)(F)F)c3)CC2)c2ccccc21	-48.2
Cc1ccc(S(=O)(=O)N(C)CC(=O)N(CC(C)C)C2CCS(=O)(=O)C2)cc1 (centres unmarked)	-2.85
CCC(C)NC(=S)N(CCc1ccccc1)Cc1cc2cc(OC)c(OC)cc2[nH]c1=O (centres unmarked)	-32.4
O=S(=O)(c1ccc(OC(F)(F)F)cc1)N1CCC(O)(c2cccc(C(F)(F)F)c2)CC1	-4.35
O=S(=O)(Nc1nc2ccccc2nc1NCC1CCCO1)c1ccccc1 (centres unmarked)	2.43
NC(=O)C1=C[C@H](c2ccc(C(F)(F)F)cc2)C[C@H](OCCCCO)O1	-4.54
CCn1cc(C(=O)N2CCN(c3ccccc3F)CC2)c(=O)c2ccc(C)nc21	-5.94
COc1cccc(CN(CC(=O)NCc2ccccc2)S(=O)(=O)CCl)c1	-16.8
CN1/C(=C\C=Nc2cc(S(=O)(=O)N3CCOCC3)ccc2N2CCOCC2)C(C)(C)c2ccccc21	-71
O=C(O)c1ccc(-c2nnn(Cc3ccccc3F)n2)cc1	58.7
CS(=O)(=O)c1ccc(Cl)c(NC(=O)COC(=O)c2ccc(-n3cnnn3)cc2)c1	-7.82
CCOc1ccc(CN2CCN(Cc3ccc(C)o3)CC2CCO)cc1 (centres unmarked)	-104

SMILES	hERG current change (%, negative = inhibition) at 10uM [%]
CC(C)NC(=O)C1CCN(C2CCN(C(=O)c3cc4c(s3)CCCCC4)CC2)CC1	-51.8
COc1cc(-c2csc(N3CCOCC3)n2)cc(OC)c1OC	13.3
CC(C)CCn1nnnc1CN1CCN(C(=O)c2ccco2)CC1.Cl	16.8
Cc1cccc(NC(=O)CNC(=O)COc2ccc(-c3ccc(C#N)cc3)cc2)c1C	4.86
CC(C)CNC(=O)CSc1ccc(Cl)cc1	-3.84
CC(C)c1ccc(/C=N/NC(=O)C(=O)NCCCN2CCOCC2)cc1	-20.6
C=CCn1c(NCc2ccco2)nc2ccccc21	-8.07
Cc1cc(=O)n(C)c(=O)n1CCCCCOc1cccc([N+](=O)[O-])c1	-57.9
CN(c1ccc(C(=O)NCc2ccco2)cc1)S(C)(=O)=O	5.87
CN(CCC1CCOCC1)C(=O)C1CCC(=O)N(CCc2ccc(Cl)cc2)C1 (centres unmarked)	-62
CCc1ccc(OCC(=O)NCCN(C)C)c(Br)c1	-58.4
CCOc1ccccc1OCCCOc1ccc(C)cc1Br	7.97
CCOCCCNC(=O)c1cc2c(=O)n3cccc(C)c3nc2n1C	12.4
O=C(Nc1cc(Cl)ccc1O)C1CC(c2ccccc2O)=NO1 (centres unmarked)	-5.36
O=C1Nc2ccc(Br)cc2C1(O)c1ccc(F)cc1 (centres unmarked)	7
O=C(CCCSc1nc2ccccc2[nH]1)NCc1ccc(Cl)cc1	-62.3
Cc1cc(NCCCn2ccnc2)n2nc(-c3ccc(F)cc3)cc2n1	-14
Cn1c(=O)cc(SCC(=O)NCCC2=CCCCC2)c2cc(Cl)ccc21	5.01
Cc1noc(C)c1CSCC(=O)Nc1cc(C(F)(F)F)ccc1N1CCOCC1	-37.9
CC(C)CN(Cc1cc2ccccc2[nH]c1=O)C(=O)c1cccnc1	-1.54

— PMC4336329 (PLoS ONE, 2015)
